{"source": "the antibiotic and cytotoxicity screens of Wong et al. (2023)", "note": "Among all 39,000 compounds or so, about 1,500 (3.8%) were called active. Only a selection was taken, and actives are over-represented in it overall."}
{"test_system": "HSkMC (human skeletal muscle cells)", "test": "cytotoxicity call (relative viability < 0.9)", "details": "10 µM"}
{"smiles": "CN(CC(=O)O)C1CCCC1", "cytotoxicity call": "inactive"}
{"smiles": "Cc1ccc(S(=O)(=O)N(C)C[C@H]2Oc3ncc(Br)cc3C(=O)N([C@H](C)CO)C[C@H]2C)cc1", "cytotoxicity call": "inactive"}
{"smiles": "C[C@@H]1CN([C@@H](C)CO)C(=O)c2cc(NC(=O)CCC(F)(F)F)ccc2O[C@@H](C)CCCCO[C@H]1CN(C)C(=O)Nc1ccccc1", "cytotoxicity call": "inactive"}
{"smiles": "CN1CCN(C(=O)C[C@@H]2CC[C@@H]3[C@H](COC[C@H](O)CN3Cc3ccc(Oc4ccccc4)cc3)O2)CC1", "cytotoxicity call": "inactive"}
{"smiles": "[O-][NH2+]N1CCCCC1", "cytotoxicity call": "inactive"}
{"smiles": "N[C@@H](CC(=O)O)c1cccc([N+](=O)[O-])c1", "cytotoxicity call": "inactive"}
{"smiles": "C[C@@H]1CCCCO[C@H](CN(C)CC2CC2)[C@H](C)CN([C@H](C)CO)C(=O)c2cc(NC(=O)C3CCCCC3)ccc2O1", "cytotoxicity call": "inactive"}
{"smiles": "COC(=O)CCCCCCC(=O)Nc1ccc(NC(=O)CCCC[P+](c2ccccc2)(c2ccccc2)c2ccccc2)cc1", "cytotoxicity call": "inactive"}
{"smiles": "Cc1ccc(-c2ccc3c(c2)O[C@H](CN(C)C(=O)CN(C)C)[C@H](C)CN([C@@H](C)CO)S3(=O)=O)cc1", "cytotoxicity call": "inactive"}
{"smiles": "C[C@@H]1CN([C@H](C)CO)C(=O)c2cc(NC(=O)Nc3ccc(C(F)(F)F)cc3)ccc2O[C@@H](C)CCCCO[C@@H]1CN(C)C(=O)NC1CCCCC1", "cytotoxicity call": "inactive"}
{"smiles": "C[C@H](CO)N1C[C@H](C)[C@H](CN(C)Cc2ccncc2)OCCCC[C@H](C)Oc2ccc(NC(=O)NC3CCCCC3)cc2C1=O", "cytotoxicity call": "inactive"}
{"smiles": "C[C@H](CO)N1C[C@H](C)[C@@H](CN(C)C(=O)Nc2cccc3ccccc23)Oc2ccc(NC(=O)Nc3cccc4ccccc34)cc2CC1=O", "cytotoxicity call": "active"}
{"smiles": "C[C@@H]1CCCCO[C@@H](CN(C)C(=O)c2ccccc2)[C@H](C)CN([C@H](C)CO)C(=O)c2cc(NC(=O)Nc3cccc4ccccc34)ccc2O1", "cytotoxicity call": "inactive"}
{"smiles": "COc1ccccc1CNC(=O)C[C@H]1C[C@H]2c3cc(NC(=O)C4CCOCC4)ccc3O[C@H]2[C@@H](CO)O1", "cytotoxicity call": "inactive"}
{"smiles": "Cc1noc(C)c1NC(=O)Nc1ccc2c(c1)C(=O)N(C)[C@H]1CC[C@H](CC(=O)Nc3ccc4c(c3)CCCC4)O[C@@H]1CO2", "cytotoxicity call": "active"}
{"smiles": "C[C@@H]1CN([C@@H](C)CO)S(=O)(=O)c2ccc(C#CC3CC3)cc2O[C@@H]1CN(C)C(=O)c1cccc(F)c1", "cytotoxicity call": "inactive"}
{"smiles": "COc1ccc(NC(=O)CSC2=NC(C)=C(C(=O)Nc3nc4ccccc4s3)[C@H](c3ccco3)C2C#N)cc1", "note": "(stereo not given in full)", "cytotoxicity call": "inactive"}
{"smiles": "COc1cccc(CNC(=O)C[C@H]2C=C[C@H](NC(=O)C3CCOCC3)[C@H](CO)O2)c1", "cytotoxicity call": "inactive"}
{"smiles": "CC(C)(Sc1cc(C(C)(C)C)c(O)c(C(C)(C)C)c1)Sc1cc(C(C)(C)C)c(O)c(C(C)(C)C)c1", "note": "[listing 2 of 2 here]", "cytotoxicity call": "inactive"}
{"smiles": "Nc1nc(F)nc2c1ncn2[C@@H]1O[C@H](CO)[C@@H](O)[C@H]1O", "cytotoxicity call": "active"}
{"smiles": "C[C@H](CO)N1C[C@H](C)[C@H](CN(C)S(=O)(=O)c2ccc(F)cc2)Oc2c(NC(=O)Nc3cccc4ccccc34)cccc2C1=O", "cytotoxicity call": "active"}
{"smiles": "C[C@H](CO)N1C[C@H](C)[C@H](CN(C)Cc2ccc(Oc3ccccc3)cc2)Oc2ccc(NC(=O)Nc3ccc4c(c3)OCO4)cc2C1=O", "cytotoxicity call": "inactive"}
{"smiles": "Cc1cc(C)c(/N=c2\\scc(C)n2Cc2ccccc2)c(C)c1", "cytotoxicity call": "inactive"}
{"smiles": "Cc1noc(C)c1NC(=O)Nc1cccc2c1O[C@@H](CN(C)S(=O)(=O)c1ccccc1)[C@H](C)CN([C@@H](C)CO)C2=O", "cytotoxicity call": "inactive"}
{"smiles": "O=C(O[C@@H]1O[C@H]2COC(=O)c3cc(O)c(O)c(O)c3-c3c(cc(O)c(O)c3O)C(=O)O[C@@H]([C@H]1O)[C@@H]2O)c1cc(O)c(O)c(O)c1", "cytotoxicity call": "inactive"}
{"smiles": "O=C(NC1CC1)[C@@H]1c2ccccc2C(=O)N(Cc2cc(C(F)(F)F)cc(C(F)(F)F)c2)[C@H]1c1ccc(CO)cc1", "cytotoxicity call": "inactive"}
{"smiles": "COc1ccc(NC(=O)N(C)C[C@@H]2Oc3ccc(NC(=O)Nc4cccc5ccccc45)cc3C(=O)N([C@H](C)CO)C[C@@H]2C)cc1", "cytotoxicity call": "inactive"}
{"smiles": "C[C@@H]1CN([C@H](C)CO)C(=O)c2cc(NC(=O)c3ccncc3)ccc2O[C@@H](C)CCCCO[C@@H]1CN(C)C(=O)C1CCCCC1", "cytotoxicity call": "inactive"}
{"smiles": "O=C(NCCN1CCCC1)[C@H]1[C@H](CO)[C@H]2Cn3c(cccc3=O)[C@H]2N1C(=O)c1ccccc1", "cytotoxicity call": "inactive"}
{"smiles": "Cc1noc(C)c1NC(=O)Nc1ccc2c(c1)C(=O)N([C@@H](C)CO)C[C@H](C)[C@H](CN(C)Cc1ccc(Cl)c(Cl)c1)OCCCC[C@@H](C)O2", "cytotoxicity call": "inactive"}
{"smiles": "CC(C)(Sc1cc(C(C)(C)C)c(O)c(C(C)(C)C)c1)Sc1cc(C(C)(C)C)c(O)c(C(C)(C)C)c1", "note": "[listing 1 of 2 here]", "cytotoxicity call": "inactive"}
{"smiles": "COc1ccc2c3c([nH]c2c1)[C@H](CO)N(C[C@]13CCN(CC1)C(=O)Nc1ccc(cc1)F)C(=O)c1ccc(cc1)F", "cytotoxicity call": "inactive"}
{"smiles": "C[C@@H]1CN([C@@H](C)CO)C(=O)c2cccc(NC(=O)c3nc4ccccc4s3)c2O[C@H]1CN(C)Cc1ccc(C(F)(F)F)cc1", "cytotoxicity call": "inactive"}
{"smiles": "CC(C)(C)S(=O)N1Cc2cc(C(=O)NCc3ccc4c(c3)OCO4)nc(-c3cccc(-c4cccc(F)c4)c3)c2[C@H]1CCO", "note": "(stereo not given in full)", "cytotoxicity call": "inactive"}
{"smiles": "Cc1ccc(S(=O)(=O)Nc2ccc3c(c2)C(=O)N([C@@H](C)CO)C[C@H](C)[C@@H](CN(C)Cc2ccc(Oc4ccccc4)cc2)O3)cc1", "cytotoxicity call": "inactive"}
{"smiles": "Cc1noc(C)c1S(=O)(=O)N(C)C[C@H]1Oc2ccc(NC(=O)Nc3ccc4c(c3)OCO4)cc2CC(=O)N([C@H](C)CO)C[C@@H]1C", "cytotoxicity call": "inactive"}
{"smiles": "Cc1nn(C[C@@H](O)Cn2cnc3c2c(=O)n(C)c(=O)n3C)c(C)c1Br", "cytotoxicity call": "inactive"}
{"smiles": "COc1ccc2c3c(n(c2c1)C)[C@H](CO)N(C[C@]13CCN(CC1)C(=O)CN1CCOCC1)C(=O)Nc1ccc(cc1)F", "cytotoxicity call": "inactive"}
{"smiles": "COc1ccccc1C#Cc1ccc2c(c1)O[C@@H](CN(C)Cc1cncnc1)[C@H](C)CN([C@@H](C)CO)S2(=O)=O", "cytotoxicity call": "active"}
{"smiles": "CC[C@@]1(O)C[C@H](O[C@H]2C[C@H](N(C)C)[C@H](O[C@H]3C[C@H](O)[C@H](O[C@H]4CCC(=O)[C@H](C)O4)[C@H](C)O3)[C@H](C)O2)c2c(cc3c(c2O)C(=O)c2c(O)cccc2C3=O)[C@H]1C(=O)OC", "cytotoxicity call": "active"}
{"smiles": "C[C@@H]1CN([C@@H](C)CO)S(=O)(=O)c2ccc(C#Cc3ccccc3)cc2O[C@H]1CN(C)C(=O)Cc1ccccn1", "cytotoxicity call": "inactive"}
{"smiles": "O=C(C[C@@H]1CC=CCC[C@@H](Cc2ccc(F)cc2)C(=O)OC[C@H](Cc2c[nH]c3ccccc23)NC1=O)N[C@@H](CO)Cc1ccccc1", "cytotoxicity call": "inactive"}
{"smiles": "C[C@@H]1CN([C@@H](C)CO)C(=O)Cc2cc(NC(=O)Nc3ccccc3)ccc2O[C@H]1CN(C)Cc1ccc(C(F)(F)F)cc1", "cytotoxicity call": "active"}
{"smiles": "COc1ccc(CN(C)C[C@@H]2OCCCC[C@H](C)Oc3ccc(NC(=O)Nc4cccc5ccccc45)cc3C(=O)N([C@H](C)CO)C[C@@H]2C)cc1", "cytotoxicity call": "inactive"}
{"smiles": "Cc1ccccc1S(=O)(=O)N1C[C@@H](O)COC[C@@H]2O[C@H](CC(=O)N3CCOCC3)CC[C@H]21", "cytotoxicity call": "inactive"}
{"smiles": "C[C@H](CO)N1C[C@H](C)[C@H](CN(C)S(=O)(=O)c2ccccc2)Oc2ccc(NC(=O)Cn3cnnn3)cc2CC1=O", "cytotoxicity call": "inactive"}
